The values that follow come from PubChem BioAssay (NCI).

What all share (test): NCI-60 one-dose screen, 48 h (100 = growth as untreated, 0 = no growth, -100 = all killed)
Assay [1] deals with HCT-15 colon. The conditions noted are these: 10 µM.
The test system of assay [2] is HT29 colon. The conditions noted are these: 10 µM.
In assay [3] the test system is SNB-75 CNS. The conditions noted are these: 10 µM.
In assay [4] the test system is SNB-19 CNS. The conditions noted are these: 10 µM.
The test system of assay [5] is U251 CNS. The conditions noted are these: 10 µM.
In assay [6] the test system is PC-3 prostate. The conditions noted are these: 10 µM.
Assay [7] has as its system SK-MEL-5 melanoma. The conditions noted are these: 10 µM.
Assay [8] concerns UACC-62 melanoma. The conditions noted are these: 10 µM unless noted.
In assay [9] the test system is LOX IMVI melanoma. The conditions noted are these: 10 µM.
The subject of assay [10] is SK-MEL-28 melanoma. The conditions noted are these: 10 µM.

The panel holds about 83,000 compounds, 20% with a hit somewhere; the sample as a whole holds those more often.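 Interpretation: 100, growth as untreated; towards 0, rising growth inhibition; 0, no net growth; 0 to -100, cell death. Compounds scoring below 10 were considered active.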 Unmarked numbers belong to inactive results. Activity calls are given as the source filed them.

Turning to `OCc1ccc(-c2ccc(-c3ccc(CO)s3)o2)s1`, the growth in [1] is 51%; in assay [2], -26.5% (active); in assay [3], 58.8%; in [4], 78.4%; in assay [5] it was 15.3%; in assay [6], 73.1%. Moreover, the growth in assay [7] was 60.6%; in assay [8] it was -35% (active); in assay [9] it was 73.2%.
Turning to `CCCCOC(=O)c1ccc(C(C)C)cc1`, the growth in [1] is 101%; in assay [2] it was 94.9%; in assay [3] it was 84.3%; in assay [4], 105%; in assay [5], 93.8%; in [6], 84.7%. The growth is 106% in [7], 103% in assay [8] and 96.7% in [9].
`COC(=O)c1cccnc1`: the growth in assay [1] was 103%; in [2] it was 101%; in assay [3], 88.2%; in assay [4], 95.3%; in assay [5], 99.4%; in assay [6], 95.2%. Besides, the figures for the growth in assay [7], in [8] and in assay [9] were 96.4%, 90.8% and 95.6%, respectively.
For `COC(=O)c1ccc(C(C)C)cc1`, the growth in assay [1] was 96.2%; in assay [2], 107%; in [3] it was 103%; in assay [4], 103%; in assay [5], 98.6%; in assay [6], 90.6%. Moreover, the figures for the growth in assay [7], in assay [8] and in assay [9] were 104%, 99.4% and 95%, respectively.
As to `Cc1ccc(Cl)cc1N1C(=O)CC(Sc2ccccc2N)C1=O` (centres undefined), the growth was 93.4% in assay [1]; 109% in [2]; 65.5% in assay [3]; 102% in [4]; 102% in assay [5]; 89.5% in assay [6]. Besides, the results for the growth in assay [7], in assay [8] and in assay [9] were 110%, 95.8% and 94.7%, respectively.
As for `Cc1cccc(CO)c1`, the growth in assay [1] was 105%; in [2] it was 108%; in assay [3] it was 95.1%; in assay [4], 107%; in assay [5], 94.5%; in assay [6], 104%. Besides, the values for the growth in [7], in assay [8] and in assay [9] were 99.7%, 104% and 100%, respectively.
As for `CC1=C(/C=C/C(C)=C/C=C/C(C)=C/CO)C(C)(C)CCC1`, the growth is 112% in assay [1]; 112% in assay [2]; 95.3% in assay [3]; 95.7% in [4]; 102% in assay [5]; 96.5% in assay [6]. Also, the growth in [7] is 107%; in assay [8], 99.2%; in [9], 94.7%.
As for `CCOC(=O)C(CCC(C)C)C(=O)OCC`, the growth is 104% in assay [1]; 94.4% in [2]; 94.6% in assay [3]; 109% in assay [4]; 101% in [5]; 107% in [6]. Moreover, the growth in [7] is 102%; in [8] it was 101%; in assay [9] it was 115%.
With `CO[C@H]1C[C@@H]2CC[C@@H](C)[C@@](O)(O2)C(=O)C(=O)N2CCCC[C@H]2C(=O)O[C@H]([C@H](C)C[C@@H]2CC[C@@H](O)[C@H](OC)C2)CC(=O)[C@H](C)C=C(C)[C@@H](O)[C@@H](OC)C(=O)[C@H](C)C[C@H](C)/C=C/C=C/C=C1C`, the growth in [1] was 42.7%; in [2] it was 45.3%; in assay [3], 13.3%; in assay [4], 46.2%; in [5] it was 51.8%; in assay [6], 44%. In addition, the growth in [7] was 24.8%; in [8], 43.8%; in assay [9] it was 51.9%.
Turning to `Nc1nc(OCc2ccccc2)c2[nH]cnc2n1`, the growth in [1] is 63.7%; in [2] it was 105%; in assay [3], 8.69% (active); in assay [4], 104%; in [5] it was 100%; in assay [6], 84.4%. For the same compound, the growth is 94% in [7], 86.1% in assay [8] and 83.1% in assay [9].
Consider `CCCC(C)OCC(=O)O` (centres undefined), for which the growth in [1] is 104%; in assay [2], 109%; in [3], 85.8%; in assay [4], 100%; in [5] it was 93.5%; in assay [6] it was 98.4%. The growth in assay [7] was 99.8%; in [8], 110%; in assay [9], 99.1%; in [10], 97.9%.
With `N#C/C(=C\c1cc(O)c(O)c(O)c1)C(N)=O`, the growth in [1] is 88.6%; in assay [2], 103%; in [3], -17.7% (active); in assay [4], 101%; in assay [5] it was 93%; in [6], 46.5%. The growth in [7] is 101%; in assay [8] it was 98.1%; in assay [9] it was 92.3%.
As for `CC1=CC(=O)c2ccccc2C1=O`, the growth is 102% in assay [1]; 112% in [2]; 90.9% in assay [3]; 101% in assay [4]; 101% in assay [5]; 108% in assay [6]. In addition, the figures for the growth in [7], in [8] and in assay [9] were 103%, 100% and 96.5%, respectively.
On to `CN(C)c1ccc(C(c2ccc(O)cc2)c2ccc(N(C)C)cc2)cc1`, for which the growth was 70.8% in [1]; 86.2% in [2]; 87.3% in assay [3]; 97.2% in assay [4]; 98.5% in [5]; 88.7% in assay [6]. The figures for the growth in [7] and in assay [8] were 90.5% and 79.8%, respectively.
For `O=[N+]([O-])c1ccc(S(=O)(=O)NN=C2CCCCC2)cc1`, the growth in assay [1] was 115%; in [2], 107%; in assay [3], 87.8%; in [4], 99.8%; in [5], 111%; in [6], 96.8%. In addition, the values for the growth in assay [7], in [8] and in assay [9] were 105%, 117% and 95%, respectively.
With `Cc1ccc(CCCC(=O)O)c(C)c1`, the growth in assay [1] is 99%; in assay [2] it was 98.8%; in assay [3], 79.2%; in assay [4], 101%; in assay [5], 94.1%; in [6], 97.1%. Further, the growth is 102% in [7], 102% in assay [8] and 99.3% in assay [9].
